Screening data (PubChem)
SUMO Mot1 rescue: SUMOylation pathway inhibition by Mot1-301 growth rescue. AID 2716. growth rescue, % at 18.8 µM. S. cerevisiae Mot1-301 growth rescue, ATP luminescence, 38.5C; percent above DMSO median, 100 means doubled. actives 1% (n = 320,000);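 active = every valid replicate shows activation above 250% relative to neutral control wells; inactive = the rest, any valid replicate at or below 250%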;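 note: OY570 slx delta 5 strain wells were the positive control but not used for scaling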
NTR1 ag: activates human neurotensin receptor 1. P30989. NTR1-U2OS beta-arrestin-GFP spot imaging, agonist mode. activation, % at 20 µM. actives 0.17% (n = 330,000);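 active = activation at or above 40% of the spot to cytoplasm intensity ratio, with at least 20 cells analyzed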;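 note: 0% = DMSO without peptide and 100% = 100 nM NTR1 peptide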
Target sequence (P30989 whole entry, looked up): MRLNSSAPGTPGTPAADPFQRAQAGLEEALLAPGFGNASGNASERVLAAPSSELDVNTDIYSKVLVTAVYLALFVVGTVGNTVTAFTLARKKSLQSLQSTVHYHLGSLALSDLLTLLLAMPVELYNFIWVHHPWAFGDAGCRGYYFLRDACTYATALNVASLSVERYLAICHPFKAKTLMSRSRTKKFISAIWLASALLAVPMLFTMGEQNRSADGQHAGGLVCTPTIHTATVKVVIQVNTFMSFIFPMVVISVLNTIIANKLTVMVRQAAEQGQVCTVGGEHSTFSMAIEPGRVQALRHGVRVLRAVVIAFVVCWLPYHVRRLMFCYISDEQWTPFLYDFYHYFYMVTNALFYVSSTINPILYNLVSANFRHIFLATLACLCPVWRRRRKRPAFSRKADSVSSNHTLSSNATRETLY
GRIN3A LBD mod: modulators (binders) of human NR3A ligand-binding domain; Tm shift relative to glycine control, % at 25 µM; NR3A LBD differential scanning fluorimetry, Tm shift; 0% = protein alone, 100% = glycine-bound protein; actives 2.5% (n = 340,000);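 active = melting temperature shift of at least 10% of the positive control shift, at one fixed dose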
Cardio protect: protects H9c2 cardiomyocytes from peroxide injury. actives 0.63% (n = 360,000). protection from H2O2 cell death, % at 20 µM. AID 588492. H2O2 injury protection, ATPLite, 2 h;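 active = compounds giving at least 50% protection of heart cells from peroxide-induced death in the single-dose screen, raw or plate-pattern-corrected value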;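 note: 0% = DMSO wells with peroxide and 100% = DMSO wells without peroxide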
AI-2 QS modul: modulates the Vibrio harveyi AI-2 quorum sensing system | activity change, % at 7.5 µM | AID 2094 | Vibrio harveyi JMH597 AI-2 luminescence/OD600 ratio, 9 h; stronger effect = lower value; strain lacks LuxN and CqsS sensors; 0 = neutral-control median | actives 0.4% (n = 300,000); in the data active = activity change below about -75%, passing the limit was not always enough;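 note: luminescence divided by OD600 gain over 9 h not by final OD600 alone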
AHR activator: activators of human aryl hydrocarbon receptor. AHR-responsive luciferase reporter cells, luminescence. activation, % at 5 µM. actives 2.5% (n = 320,000); in the data active = activation above about 47%;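 note: 0% = vehicle wells and 100% = reference agonist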
NTR1 ag confirm: confirmation of agonists of human NTR1; activation, % at 20 µM; NTR1-U2OS beta-arrestin-GFP translocation imaging; shares compounds with NTR1 ag; actives 38% (n = 480); AID 504550;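 active = mean activation at 20 µM of at least 40%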;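 note: 0% = DMSO without peptide and 100% = 100 nM NTR1 peptide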
* marks the source's active call; other numbers are inactive results; u = inconclusive; x = not tested or not shown. Only some compounds are listed: those with a hit (about 6.2% of all), similar ones and a draw of the others.

SMILES	SUMO Mot1 rescue	NTR1 ag	GRIN3A LBD mod	Cardio protect	AI-2 QS modul	AHR activator	NTR1 ag confirm
CC(=O)Nc1ccc(C=NNC(=O)C2CC2)cc1	x	x	3	11	x	x	x
CN(C)c1ccc(-n2cccc2/C=C/[N+](=O)[O-])cc1	234	63*	2	-1	-25	2	66*
O=C(/C=C\c1ccccc1OC(=O)c1ccccc1F)c1cc2ccccc2o1	-18	67*	-5	-21	19	59*	74*
COc1ccc(C(=O)Nc2nnc(Cc3ccc(OC)c(OC)c3)s2)cc1	10	0	6	1	20	17	x
Cc1ccc(S(=O)(=O)N(CCCO)CC(O)CON=C2c3ccccc3-c3ccccc32)cc1 (stereo not given)	-22	47*	-2	-16	4	11	22
CCN(CC)CCNC(=O)CNC(=O)c1nn(-c2ccc(OC)cc2OC)c(=O)c2ccccc12	-3	-1	0	0	3	2	x
O=C(CN1C(=O)c2ccccc2C1=O)Nc1cccc(O)c1	6	0	-14	-1	u	2	x
C[C@@H]1CC=C[C@H]2[C@H]1C(=O)N(Cc1ccccc1)[C@H]2c1ccc2ccccc2c1Br	x	43*	-3	-11	-16	x	18
Cc1cccc(OCc2n(CC(=O)OC3CC(C)CCC3C(C)C)c3ccccc3[n+]2C)c1 (stereo not given)	-26	92*	-8	-21	37	0	101*
CC(=O)Oc1ccc(-c2csc(Nc3cccc(C)n3)n2)cc1	3	16	3	2	-5	14	x
O=C(O)C1=CC[C@@H](c2ccc(Cl)cc2)N(S(=O)(=O)c2ccc(Cl)cc2)[C@H]1c1ccccc1	23	40*	-17	4	x	0	4
CCOC(=O)c1c(CC(C)C)csc1NC(=O)COC(=O)C1=NNC(=O)CC1	100	3	0	-3	0	4	x
C/C(=N\NC(=O)c1nnn(-c2nonc2N)c1CSc1ccc(C)cc1)c1cccs1	x	x	x	-6	x	x	x
COC(=O)c1c(NC(=O)C2SC(=NC3CCCCC3)C(C(N)=O)=C2N)sc2c1CCCC2 (stereo not given)	-12	43*	4	-12	-8	5	17
CC(C)(C)c1ccc(-c2noc(-c3ccc4c(c3)CCO4)n2)cc1	-1	4	5	-11	29	-3	x
CCOC(=O)c1c(NC(=O)COC(=O)c2ccc(Cl)nc2)sc(C)c1C	x	x	x	-4	x	x	x
COc1ccc(C2N(C(=O)N(C)C)CCN2S(=O)(=O)c2ccc(OC)cc2)cc1 (stereo not given)	-2	-2	1	3	26	1	x
Cc1ccc(-c2nc(Nc3cccc(O)c3)c3ccccc3n2)cc1	-4	57*	42*	14	-1	31	44*
C[C@H](NC(=O)c1[nH]cnc1C(=O)Nc1cccc(Cl)c1)c1ccccc1	-13	52*	6	18	x	11	46*
N#CC1=C(c2ccccc2)/C(=C/c2ccccc2)OC1=O	44	66*	27*	-15	24	0	87*
COc1ccc(-c2cc(C(F)(F)F)nc(NCc3ccco3)n2)cc1OC	-18	-2	-11	-3	12	12	x
CC(C)c1nnc(NC(=O)c2ccc3ccccc3c2)s1	11	45*	2	-1	17	19	21
O=[N+]([O-])c1ccc(-c2nc(Nc3cccc(O)c3)c3ccccc3n2)cc1	-3	56*	30*	-15	33	34	49*
CC1N=C2c3ccccc3N=C(SCc3cc(=O)n4cc(Cl)ccc4n3)N2C1=O (stereo not given)	0	52*	-1	16	12	4	4
